The structures appear in SMILES notation. About 14,000 (4.5%) of roughly 310,000 compounds showed an effect of 50% or more. The effect is printed as a negative number. This excerpt belongs to a sample that is enriched for strong results.
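Further: peak tail current of the secondary pulse compared with the same well before compound.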

In this assay the target is human ether-à-go-go-related gene (hERG) potassium channel (human, UniProt Q12809). Put plainly: primary screen, population patch clamp on CHO cells stably expressing hERG; higher = less effect of the substance.
Chain of human ether-à-go-go-related gene (hERG) potassium channel (Q12809 whole entry, looked up): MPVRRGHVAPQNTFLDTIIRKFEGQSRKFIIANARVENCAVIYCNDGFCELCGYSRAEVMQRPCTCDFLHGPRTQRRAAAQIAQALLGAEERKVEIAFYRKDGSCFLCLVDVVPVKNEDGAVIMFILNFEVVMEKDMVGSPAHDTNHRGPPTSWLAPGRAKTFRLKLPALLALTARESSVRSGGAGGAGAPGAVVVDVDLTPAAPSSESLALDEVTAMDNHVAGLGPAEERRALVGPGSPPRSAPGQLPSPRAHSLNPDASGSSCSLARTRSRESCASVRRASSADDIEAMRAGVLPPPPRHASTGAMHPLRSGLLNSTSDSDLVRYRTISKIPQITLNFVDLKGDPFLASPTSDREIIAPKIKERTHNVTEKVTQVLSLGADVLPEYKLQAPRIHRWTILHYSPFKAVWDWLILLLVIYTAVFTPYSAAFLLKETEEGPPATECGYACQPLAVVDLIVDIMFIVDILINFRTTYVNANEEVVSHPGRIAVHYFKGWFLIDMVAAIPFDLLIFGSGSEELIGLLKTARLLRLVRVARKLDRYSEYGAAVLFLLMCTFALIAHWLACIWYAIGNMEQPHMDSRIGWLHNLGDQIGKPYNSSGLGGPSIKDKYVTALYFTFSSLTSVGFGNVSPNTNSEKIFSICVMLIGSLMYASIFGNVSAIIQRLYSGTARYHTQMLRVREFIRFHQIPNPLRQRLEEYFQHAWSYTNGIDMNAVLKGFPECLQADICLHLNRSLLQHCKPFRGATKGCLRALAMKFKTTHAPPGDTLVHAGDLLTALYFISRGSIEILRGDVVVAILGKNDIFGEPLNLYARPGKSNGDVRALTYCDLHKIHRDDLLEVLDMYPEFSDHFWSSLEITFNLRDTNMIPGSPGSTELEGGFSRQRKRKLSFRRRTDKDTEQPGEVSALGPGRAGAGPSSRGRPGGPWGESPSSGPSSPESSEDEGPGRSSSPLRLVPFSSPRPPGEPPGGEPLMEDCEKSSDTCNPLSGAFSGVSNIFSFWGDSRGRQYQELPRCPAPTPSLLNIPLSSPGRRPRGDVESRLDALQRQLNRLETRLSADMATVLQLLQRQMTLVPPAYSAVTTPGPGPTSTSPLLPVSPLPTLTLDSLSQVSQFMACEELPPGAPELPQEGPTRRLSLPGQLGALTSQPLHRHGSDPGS
For `COc1ccc(NC(=O)CSc2ccc3nnc(-c4ccccn4)n3n2)c(OC)c1`, the “hERG current change (%, negative = inhibition) at 10uM” value stood at -25.9%. With `O=C(CCSCc1cccc(Cl)c1)NCCc1ccc(Cl)cc1` the figure was 4.09%; with `CCOc1ccc(C2c3[nH]c4ccccc4c3CCN2C(=O)Cn2cncn2)cc1` (centres unmarked), -15%; with `COC(=O)[C@@]1(Cc2ccccc2)C=C[C@@H](C)N1C(C)=O`, 2.06%.

Take `COc1cccc(NC(=S)N(CCN(C)C)Cc2cccs2)c1`: the “hERG current change (%, negative = inhibition) at 10uM” value is listed as -10.5%. As for `CCOC(=O)C1CCN(Cc2ccc(OCc3ccccc3)cc2)CC1.O=C(O)C(=O)O`, the figure is -62%.

For the compound `CC(C)(C)C(=O)Nc1ccc(S(=O)(=O)N2CCCC2)cc1`, the “hERG current change (%, negative = inhibition) at 10uM” value came out at 4.25%. With `CCOC(=O)CN1C(=O)S/C(=C/c2ccc(N3CCCCC3)o2)C1=O` the figure was 13.1%; with `O=C(Nc1ccc2c(c1)CCC2)C1CCCN(c2ncccn2)C1` (centres unmarked), -2.53%; with `O=C(C1CCCN(S(=O)(=O)c2ccccc2)C1)N1CCN(c2ccccc2)CC1` (centres unmarked), -54.8%. As for `O=C(Nc1cccc(C(=O)N2CCCC2)c1)c1ccccc1`, the figure is 2.2%; as for `O=C(O)c1ccccc1C(=O)c1ccc2c(c1)N(Cc1cccc(F)c1)C(=O)CO2`, -18.1%; as for `Cc1cccc(OCC(=O)N/N=C2/SCC(=O)N2Cc2ccco2)c1`, -25.4%. As for `CN1CC(C(=O)c2cccc(C(F)(F)F)c2)C(c2ccc(Cl)cc2)C1` (centres unmarked), the figure is -20%. Turning to `O=C(NCc1cccnc1)c1ccc(Cl)c(S(=O)(=O)N2CCCCCC2)c1`, the “hERG current change (%, negative = inhibition) at 10uM” value came out at -36.2%.

As for `CCN(CC)S(=O)(=O)c1cc(C(=O)Nc2cc(C)on2)c(Cl)cc1Cl`, the “hERG current change (%, negative = inhibition) at 10uM” value is reported as 12.3%. With `O=C(c1cccc(S(=O)(=O)N2CCOCC2)c1)N(Cc1ccc(F)cc1)Cc1ccco1` the figure was -88.4%; with `Cc1ccc(NC(=O)CCNC(=O)c2ccc([N+](=O)[O-])cc2)cc1C`, -0.694%. As for `CN1CCN(c2ccc(NC(=O)c3ccco3)cc2Cl)CC1`, the “hERG current change (%, negative = inhibition) at 10uM” value is recorded as -16.8%. As for `CCOC(=O)CN1C(=O)S/C(=C/c2ccco2)C1=O`, the figure is 9.39%; as for `O=C(NCc1cccc(Cl)c1)C1CCCN(c2ncnc3c2nc2n3CCCCC2)C1` (centres unmarked), -73.5%; as for `Cc1sc2nnn(CC(=O)N3CCN(C(=O)c4ccco4)CC3)c(=O)c2c1C`, -32.4%. As for `Cl.OC(CNC1CCCC1)COc1ccccc1Br` (centres unmarked), the “hERG current change (%, negative = inhibition) at 10uM” value is given as 7.79%.

On to `c1ccc2c(N3CCCCCC3)nc(-c3ccncc3)nc2c1`, for which the “hERG current change (%, negative = inhibition) at 10uM” value is -34.5%. As for `O=S(=O)(N1CCCCC1)N1CCN(CC(O)COc2ccc3cc(Br)ccc3c2)CC1` (centres unmarked), the figure is 7.33%; as for `COC(=O)CCC(=O)OC1(C)C(=O)C2=CN(Cc3ccccc3)C(c3ccc(OC)cc3)=CC2=C(Br)C1=O` (centres unmarked), 2.01%. For the compound `O=C(c1cnn2c(C(F)(F)F)cc(-c3ccc(F)cc3)nc12)N1CCc2ccccc2C1`, the “hERG current change (%, negative = inhibition) at 10uM” value is listed as -3.83%. Regarding `COc1ccc2nc(NC(=O)c3cccs3)sc2c1`, the “hERG current change (%, negative = inhibition) at 10uM” value is on record as 8.71%. Regarding `O=C1NC(c2ccc(-c3ccccc3[N+](=O)[O-])o2)C(C(=O)c2ccc(Cl)cc2)C(O)(C(F)(F)F)N1` (centres unmarked), the “hERG current change (%, negative = inhibition) at 10uM” value was determined as 2.13%. As for `COc1cc(C(C)=O)ccc1OCCCN1CCC(Cc2ccccc2)CC1.O=C(O)C(=O)O`, the figure is -77.9%. For `Cc1ccc(C(=O)C2(C)C3c4cc(Br)ccc4OC(=O)C32C(=O)c2ccco2)cc1` (centres unmarked), the “hERG current change (%, negative = inhibition) at 10uM” value is reported as 15.8%. With `CCCOc1ccc(N2CC(C(=O)Nc3ccc(N4CCOCC4)cc3)CC2=O)cc1` (centres unmarked) the figure was 36%; with `COc1ccc(Cc2noc(CN3CCN(Cc4cccc(Cl)c4)CC3)n2)cc1OC`, -11.5%; with `COCCNCCCOc1ccc(Cl)cc1Br.O=C(O)C(=O)O`, -42%.

In the case of `CCC(C)NC(=O)CSc1nc2c(sc3ccccc32)c(=O)n1CCCN1CCOCC1` (centres unmarked), the “hERG current change (%, negative = inhibition) at 10uM” value is reported as -53.4%.

On to `Cc1ccc(Cl)cc1NC(=O)CC1NC2CCCCC2NC1=O` (centres unmarked), for which the “hERG current change (%, negative = inhibition) at 10uM” value is listed as 17.6%. With `C=CCNC(=O)C1CCN(S(=O)(=O)c2ccc(Br)cc2)CC1` the figure was -58.7%; with `O=C(Nc1cc(Sc2ccccn2)cc([N+](=O)[O-])c1)c1ccc([N+](=O)[O-])cc1`, -6.06%.

Take `CCc1ccc2[nH]c(=O)c(CN(CCO)C(=O)NCc3ccccc3)cc2c1`: the “hERG current change (%, negative = inhibition) at 10uM” value was 3.64%.

As for `CCOC(=O)Nc1ccc2c(c1)nc(CN1CCCCC1)n2C`, the “hERG current change (%, negative = inhibition) at 10uM” value is listed as -7.84%. Regarding `COc1ccc(C(=O)/C=C/Nc2ccccn2)cc1`, the “hERG current change (%, negative = inhibition) at 10uM” value is listed as 2.01%.

`CC(C)Cc1nnc(NC(=O)CCC(=O)N2CCN(c3ccccc3F)CC2)s1`: the “hERG current change (%, negative = inhibition) at 10uM” value is listed as 17%.

Regarding `Cc1ccc(N2CC(C(=O)N/N=C/c3cccc([N+](=O)[O-])c3)CC2=O)cc1` (centres unmarked), the “hERG current change (%, negative = inhibition) at 10uM” value was -22.2%. As for `COc1ccc(OCCC(=O)Nc2ccccc2)cc1`, the figure is -6.83%; as for `CCc1nnc(NC(=O)CN2CCN(c3ccccc3F)CC2)s1.Cl`, -12.9%; as for `O=[N+]([O-])c1cccnc1S(=O)(=O)c1ccccc1`, 15.9%. For `CCOc1ccc(C(C)=O)cc1CSc1nnc(-c2ccncc2)n1CCOC`, the “hERG current change (%, negative = inhibition) at 10uM” value came to -0.498%. Regarding `CCOC(=O)N1CCN(c2cc(C)c(C(C)=O)cc2F)CC1`, the “hERG current change (%, negative = inhibition) at 10uM” value is on record as 2.71%. Turning to `c1ccc2c(NC3C4CC5CC(C4)CC3C5)nc(N3CCOCC3)nc2c1` (centres unmarked), the “hERG current change (%, negative = inhibition) at 10uM” value is on record as -35.1%. With `Cc1ccc(C(=O)N[C@H](C(=O)Nc2sccc2C(N)=O)C(C)C)cc1` the figure was 5.47%.

As for `CC1Cc2ccccc2N1S(=O)(=O)c1cccc(C(=O)NCc2ccccn2)c1` (centres unmarked), the “hERG current change (%, negative = inhibition) at 10uM” value is reported as -67.6%. As for `CCOCCCn1c(=NC(=O)c2cccs2)c(C#N)cc2c(=O)n3ccccc3nc21`, the figure is -76.9%; as for `CC1CCC/C=C/C2CC(O)CC2C(O)/C=C/C(=O)O1` (centres unmarked), -2.12%; as for `CN(C(=O)CN1C(=O)C2C3CC(C(Br)C3Br)C2C1=O)C1CCCCC1` (centres unmarked), -8.93%.

On to `CN(C)CCOc1ccccc1Cc1ccccc1.O=C(O)CC(O)(CC(=O)O)C(=O)O`, for which the “hERG current change (%, negative = inhibition) at 10uM” value is listed as -61.9%. Take `Oc1ccccc1-[n+]1c(-c2ccccc2)cc(-c2ccccc2)c(O)c1-c1ccccc1.[O-][Cl+3]([O-])([O-])[O-]`: the “hERG current change (%, negative = inhibition) at 10uM” value is recorded as 15.1%. Turning to `O=C(Cn1ncc2c1-c1ccccc1OC2)N1CCN(Cc2ccccc2)CC1`, the “hERG current change (%, negative = inhibition) at 10uM” value was -68.5%.

For `O=C(CN1CCN(c2ccc(F)cc2)CC1)NCc1ccc(Cl)cc1`, the “hERG current change (%, negative = inhibition) at 10uM” value is -62.7%.

With `CNc1nc(NCc2ccccc2)c2ccccc2n1.Cl`, the “hERG current change (%, negative = inhibition) at 10uM” value is recorded as -68.1%.

`c1ccc(-n2c(-c3ccncc3)nnc2N2CCOCC2)cc1`: the “hERG current change (%, negative = inhibition) at 10uM” value is 16.9%. With `O=C(Nc1ncccn1)C1=C(O)c2ccccc2S(=O)(=O)N1Cc1ccccc1` the figure was 22.8%; with `COc1cccc(/C=C2\SC(=S)N(CCC(=O)NNC(=O)c3ccccc3OC)C2=O)c1`, 18.5%.

Values taken from article PMC4336329 (PLoS ONE, 2015).
